The supplement of paper PMC10849652
The full data set covers some 8,800 targets. This sample favours those with a hit. About 0.5% of all pairs of compound and target were hits.

Legend:
Assay in all cases: log2 fold change, soluble protein after heating vs DMSO (PISA); higher = thermal stabilisation; K562 lysate, 10 uM; active = over 0.2 and 3.5 SD of the protein, either way, in both replicates (recomputed)
[1] = compound: C#Cc1cccc(Nc2ncnc3cc(OCCOC)c(OCCOC)cc23)c1 [erlotinib]
How it was run: (§1)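 Dounce homogenisation of K562 pellets in PBS pH 7.4 with 1 mM MgCl2 produced a crude extract, used at 1 mg/mL protein. Exposure to 10 μM compound lasted 30 min, and aliquots were then heated for 3 min across 48°C-58°C, pooled and brought to 0.5% NP-40 at 4°C. The supernatant after 21,000xg for 90 min was quantified by TMTpro 16plex LC-MS/MS with channel sums equalised. Duplicate values are given as log-two fold change in thermal stability relative to solvent controls.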

[2] = compound: C/C(=N\NC(=O)C1=CC(=CC=C1)S(=O)(=O)N2CCOCC2)/C3=C(C=CC(=C3)Cl)O
How it was run: as §1

[3] = compound: C1=CC(=CC=C1C2=NC3=C(N2)C=C(C=C3)C(=O)N)OC4=CC=C(C=C4)Cl
How it was run: as §1

[4] = compound: C1=CC2=C(C=CC(=C2)/C=C\3/C(=O)NC(=NCC4=CC=CS4)S3)N=C1
How it was run: as §1

[5] = compound: C1=CC2=NC=CN=C2C=C1/C=C/3\C(=O)NC(=O)S3
How it was run: as §1

[6] = compound: C1=CC=C(C=C1)C2=NC(=C(N2)C3=CC=NC=C3)C4=CC(=C(C=C4)Cl)O
How it was run: as §1

[7] = compound: C1=CC=C2C(=C1)C3=NNC4=CC=CC(=C43)C2=O
How it was run: as §1

[8] = compound: C1CCN(C1)C(=O)NC2=CC=CC(=C2)NC3=NC=C(C(=N3)NCCC4=CN=CN4)Br
How it was run: as §1

[9] = compound: C1CN(CCC1(CC2=CC=C(C=C2)Cl)N)C3=NC=NC4=C3C=CN4
How it was run: as §1

[10] = compound: C1COCCN1CCN2C3=CC=CC=C3N=C2NC(=O)C4=CC(=CC=C4)[N+](=O)[O-] [IRAK-1-4 Inhibitor I]
How it was run: as §1

[11] = compound: C=CC(=O)N1CCC[C@@H](n2nc(-c3ccc(Oc4ccccc4)cc3)c3c(N)ncnc32)C1 [ibrutinib]
How it was run: as §1

[12] = compound: CC(=O)c1cnc2ccc(-c3cc(Cl)c(O)c(Cl)c3)nc2c1N[C@H]1CC[C@H](CN(C)C)CC1
How it was run: as §1

[13] = compound: CC(C)(C)Cn1c(N)nc2ccc(-c3[nH]c(C(C)(C)C)nc3-c3ccc(F)cc3)nc21 [ralimetinib]
How it was run: as §1

[14] = compound: CC(C)(O)CC(=O)NCCn1ccc2ncnc(Nc3ccc(Oc4cccc(C(F)(F)F)c4)c(Cl)c3)c21
How it was run: as §1

[15] = compound: CC(C)C1=C2N=C(C=C(N2N=C1)NCC3=CC=CC=C3)NCCCCCCN
How it was run: as §1

[16] = compound: CC1=C(C(CC(=O)N1)C2=CC=C(C=C2)C(F)(F)F)C(=O)NC3=C(C=C4C(=C3)C=NN4)F
How it was run: as §1

[17] = compound: CC1=C(C2=C(C=C1)C(=O)C3=CC=CC=C3N2CCCN)C
How it was run: as §1

[18] = compound: CC1=C(C=C(C=C1)NC(=O)C2=CC(=CC=C2)C(C)(C)C#N)NC3=CC4=C(C=C3)N=CN(C4=O)C
How it was run: as §1

[19] = compound: CC1=C(C=C(C=C1)NC(=O)C2=CC(=CC=C2)N(C)C)NC(=O)C3=CC=C(C=C3)O
How it was run: as §1

[20] = compound: CC1=CC=C(C=C1)SC2=C3C=C(SC3=CN=C2)C(=O)N
How it was run: as §1

Measured: log2 fold change

RPL36AL (UniProt Q969Q0)
inactive: [1] -0.036 | [2] -0.098 | [3] -0.012 | [4] 0.061 | [5] -0.029 | [6] 0.029 | [7] 0.048 | [8] 0.049 | [9] -0.05 | [10] -0.109 | [11] -0.038 | [12] 0.004 | [13] -0.018 | [14] 0.088 | [15] -0.004 | [16] -0.001 | [17] 0.068 | [18] -0.038 | [19] 0.013 | [20] 0.052

SCCPDH (UniProt Q8NBX0)
Sequence of UniProt Q8NBX0 (Q8NBX0 whole entry, looked up): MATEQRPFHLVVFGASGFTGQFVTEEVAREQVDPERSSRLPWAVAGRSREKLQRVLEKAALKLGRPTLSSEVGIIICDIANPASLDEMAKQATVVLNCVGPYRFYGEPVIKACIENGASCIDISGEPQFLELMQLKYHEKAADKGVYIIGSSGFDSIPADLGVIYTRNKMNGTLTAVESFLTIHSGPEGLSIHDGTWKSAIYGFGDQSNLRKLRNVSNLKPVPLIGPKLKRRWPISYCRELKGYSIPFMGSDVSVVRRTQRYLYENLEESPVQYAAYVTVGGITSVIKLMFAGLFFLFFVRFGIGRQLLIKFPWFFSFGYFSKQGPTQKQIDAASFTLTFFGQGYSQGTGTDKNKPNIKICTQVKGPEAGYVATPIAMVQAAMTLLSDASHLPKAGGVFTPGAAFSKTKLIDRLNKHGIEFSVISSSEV
inactive: [1] -0.213 | [2] -0.055 | [3] -0.027 | [4] 0.083 | [5] -0.243 | [6] 0.052 | [7] 0.185 | [8] -0.03 | [9] 0.026 | [10] 0.016 | [11] 0.155 | [12] -0.042 | [13] 0.083 | [14] 0.112 | [15] 0.122 | [16] -0.017 | [17] -0.068 | [18] 0.055 | [19] -0.098 | [20] 0.187

RANBP2 (UniProt P49792)
Sequence of UniProt P49792 (P49792 whole entry, looked up): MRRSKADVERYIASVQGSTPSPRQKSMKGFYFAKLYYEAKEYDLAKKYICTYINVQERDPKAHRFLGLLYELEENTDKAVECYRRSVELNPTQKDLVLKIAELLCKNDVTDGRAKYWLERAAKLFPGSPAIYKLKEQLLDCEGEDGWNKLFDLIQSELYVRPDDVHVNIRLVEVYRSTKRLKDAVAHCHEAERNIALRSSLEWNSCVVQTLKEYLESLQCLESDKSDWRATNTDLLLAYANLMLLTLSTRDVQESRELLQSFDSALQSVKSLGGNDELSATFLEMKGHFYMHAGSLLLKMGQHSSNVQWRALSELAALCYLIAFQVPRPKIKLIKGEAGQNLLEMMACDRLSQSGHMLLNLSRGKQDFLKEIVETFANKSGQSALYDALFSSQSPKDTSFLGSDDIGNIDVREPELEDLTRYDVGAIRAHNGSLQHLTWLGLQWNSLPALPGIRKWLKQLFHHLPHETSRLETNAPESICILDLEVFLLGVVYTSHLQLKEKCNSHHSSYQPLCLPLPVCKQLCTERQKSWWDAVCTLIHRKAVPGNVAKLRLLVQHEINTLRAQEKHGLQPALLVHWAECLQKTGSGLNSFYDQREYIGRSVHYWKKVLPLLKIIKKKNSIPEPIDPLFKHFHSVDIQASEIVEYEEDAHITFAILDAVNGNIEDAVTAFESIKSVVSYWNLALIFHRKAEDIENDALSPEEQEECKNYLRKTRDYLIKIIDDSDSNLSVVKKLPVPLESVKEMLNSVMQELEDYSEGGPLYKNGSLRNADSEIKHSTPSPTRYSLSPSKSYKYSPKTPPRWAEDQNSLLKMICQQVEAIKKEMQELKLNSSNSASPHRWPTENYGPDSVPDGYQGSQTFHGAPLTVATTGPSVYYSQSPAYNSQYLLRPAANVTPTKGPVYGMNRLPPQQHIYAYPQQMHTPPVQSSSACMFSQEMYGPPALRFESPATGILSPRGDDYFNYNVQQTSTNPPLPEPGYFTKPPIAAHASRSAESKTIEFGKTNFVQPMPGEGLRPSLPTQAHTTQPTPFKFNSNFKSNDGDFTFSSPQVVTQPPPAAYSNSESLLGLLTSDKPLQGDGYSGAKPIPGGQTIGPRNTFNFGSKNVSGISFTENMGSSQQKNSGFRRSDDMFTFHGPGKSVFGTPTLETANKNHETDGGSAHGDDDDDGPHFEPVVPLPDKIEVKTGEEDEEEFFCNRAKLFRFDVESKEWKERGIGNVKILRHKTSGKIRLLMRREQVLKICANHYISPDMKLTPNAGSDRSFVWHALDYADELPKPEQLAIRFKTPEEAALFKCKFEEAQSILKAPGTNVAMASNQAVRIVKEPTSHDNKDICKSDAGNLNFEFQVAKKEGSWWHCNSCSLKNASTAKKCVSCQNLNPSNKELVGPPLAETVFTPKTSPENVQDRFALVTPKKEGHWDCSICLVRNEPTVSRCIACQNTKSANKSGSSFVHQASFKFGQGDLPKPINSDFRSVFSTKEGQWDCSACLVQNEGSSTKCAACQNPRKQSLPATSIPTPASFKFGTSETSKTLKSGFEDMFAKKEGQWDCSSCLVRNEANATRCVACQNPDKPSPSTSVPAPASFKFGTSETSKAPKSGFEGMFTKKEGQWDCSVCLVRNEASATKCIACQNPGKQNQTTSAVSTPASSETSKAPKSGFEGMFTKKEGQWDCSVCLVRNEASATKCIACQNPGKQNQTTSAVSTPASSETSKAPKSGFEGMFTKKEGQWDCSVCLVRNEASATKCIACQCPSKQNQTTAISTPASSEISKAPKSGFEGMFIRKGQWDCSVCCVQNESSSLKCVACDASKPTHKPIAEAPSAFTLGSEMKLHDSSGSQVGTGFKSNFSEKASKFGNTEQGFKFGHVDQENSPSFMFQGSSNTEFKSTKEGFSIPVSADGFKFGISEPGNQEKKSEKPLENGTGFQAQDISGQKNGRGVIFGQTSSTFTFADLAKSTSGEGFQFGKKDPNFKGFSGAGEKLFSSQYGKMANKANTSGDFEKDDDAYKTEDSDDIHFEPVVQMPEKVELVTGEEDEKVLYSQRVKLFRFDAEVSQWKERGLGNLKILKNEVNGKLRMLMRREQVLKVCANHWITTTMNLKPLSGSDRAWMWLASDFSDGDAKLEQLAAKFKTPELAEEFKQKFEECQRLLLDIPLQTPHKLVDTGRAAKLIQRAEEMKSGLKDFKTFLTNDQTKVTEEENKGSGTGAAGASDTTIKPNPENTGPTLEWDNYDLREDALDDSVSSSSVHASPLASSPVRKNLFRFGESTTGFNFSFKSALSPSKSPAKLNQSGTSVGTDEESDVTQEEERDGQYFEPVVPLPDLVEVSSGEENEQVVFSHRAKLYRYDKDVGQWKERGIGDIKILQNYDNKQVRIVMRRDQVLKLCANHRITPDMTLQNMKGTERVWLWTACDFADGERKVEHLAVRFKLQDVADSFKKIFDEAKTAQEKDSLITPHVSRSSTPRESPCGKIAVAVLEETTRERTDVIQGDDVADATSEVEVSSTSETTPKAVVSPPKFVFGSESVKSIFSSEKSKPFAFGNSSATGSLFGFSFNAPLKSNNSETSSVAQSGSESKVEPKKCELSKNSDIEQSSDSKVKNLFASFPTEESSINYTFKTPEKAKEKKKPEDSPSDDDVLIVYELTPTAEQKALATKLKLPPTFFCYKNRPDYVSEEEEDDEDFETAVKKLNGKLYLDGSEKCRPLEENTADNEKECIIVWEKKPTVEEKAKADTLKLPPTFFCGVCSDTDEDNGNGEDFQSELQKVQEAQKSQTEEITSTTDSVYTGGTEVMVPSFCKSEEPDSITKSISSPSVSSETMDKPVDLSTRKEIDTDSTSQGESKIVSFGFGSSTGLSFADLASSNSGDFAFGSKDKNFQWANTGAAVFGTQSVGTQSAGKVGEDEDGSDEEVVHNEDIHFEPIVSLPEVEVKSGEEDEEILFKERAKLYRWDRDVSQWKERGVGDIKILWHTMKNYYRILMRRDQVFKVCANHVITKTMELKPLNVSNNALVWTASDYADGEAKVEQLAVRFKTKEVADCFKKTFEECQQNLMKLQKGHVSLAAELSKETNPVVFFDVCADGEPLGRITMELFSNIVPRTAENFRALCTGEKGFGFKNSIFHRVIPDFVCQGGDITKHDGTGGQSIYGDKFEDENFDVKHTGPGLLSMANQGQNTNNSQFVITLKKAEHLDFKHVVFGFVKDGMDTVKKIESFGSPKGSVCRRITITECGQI
inactive: [1] 0.017 | [2] 0.014 | [3] -0.004 | [4] -0.011 | [5] -0.012 | [6] -0.004 | [7] -0.038 | [8] -0.001 | [9] -0.007 | [10] -0.019 | [11] 0.001 | [12] -0.01 | [13] 0.018 | [14] -0.009 | [15] -0.01 | [16] 0.011 | [17] 0.007 | [18] 0 | [19] 0.018 | [20] -0.001

RNF123 (UniProt Q5XPI4)
Sequence of UniProt Q5XPI4 (Q5XPI4 whole entry, looked up): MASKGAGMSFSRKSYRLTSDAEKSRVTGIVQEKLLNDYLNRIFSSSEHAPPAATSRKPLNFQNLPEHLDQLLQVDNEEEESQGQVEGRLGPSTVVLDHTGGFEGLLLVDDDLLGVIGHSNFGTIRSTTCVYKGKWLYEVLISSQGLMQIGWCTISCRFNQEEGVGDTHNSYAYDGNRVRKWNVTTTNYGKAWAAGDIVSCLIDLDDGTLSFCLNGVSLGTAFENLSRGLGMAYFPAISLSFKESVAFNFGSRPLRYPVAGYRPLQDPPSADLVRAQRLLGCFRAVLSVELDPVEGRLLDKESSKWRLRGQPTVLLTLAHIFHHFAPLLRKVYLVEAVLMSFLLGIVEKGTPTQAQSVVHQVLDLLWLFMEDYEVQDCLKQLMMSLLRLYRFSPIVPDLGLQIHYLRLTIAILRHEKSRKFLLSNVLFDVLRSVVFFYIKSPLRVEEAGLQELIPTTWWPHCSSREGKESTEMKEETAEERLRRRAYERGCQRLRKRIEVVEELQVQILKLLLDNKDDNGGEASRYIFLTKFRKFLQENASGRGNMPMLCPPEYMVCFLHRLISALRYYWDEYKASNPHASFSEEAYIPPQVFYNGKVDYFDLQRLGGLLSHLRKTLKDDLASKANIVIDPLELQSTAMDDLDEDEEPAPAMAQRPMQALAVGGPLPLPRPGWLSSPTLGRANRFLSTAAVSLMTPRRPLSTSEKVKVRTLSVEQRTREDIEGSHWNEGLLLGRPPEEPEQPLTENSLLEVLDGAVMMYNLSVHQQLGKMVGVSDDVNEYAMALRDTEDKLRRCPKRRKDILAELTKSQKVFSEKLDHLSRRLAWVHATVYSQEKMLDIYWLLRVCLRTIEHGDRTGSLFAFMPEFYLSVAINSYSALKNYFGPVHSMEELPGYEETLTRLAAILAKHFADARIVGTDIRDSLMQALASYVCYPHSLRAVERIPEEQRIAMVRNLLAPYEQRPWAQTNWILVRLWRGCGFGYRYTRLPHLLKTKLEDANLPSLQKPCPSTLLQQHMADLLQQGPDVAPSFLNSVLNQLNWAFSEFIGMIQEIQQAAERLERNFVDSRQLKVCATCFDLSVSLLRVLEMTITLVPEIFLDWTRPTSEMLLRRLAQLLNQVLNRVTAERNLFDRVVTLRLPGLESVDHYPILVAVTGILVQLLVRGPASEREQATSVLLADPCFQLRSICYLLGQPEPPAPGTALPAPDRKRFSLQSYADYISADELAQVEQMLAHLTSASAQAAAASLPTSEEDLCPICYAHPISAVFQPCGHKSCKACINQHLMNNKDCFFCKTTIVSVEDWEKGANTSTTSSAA
inactive: [1] 0.058 | [2] 0.016 | [3] -0.008 | [4] 0.029 | [5] 0.019 | [6] -0.015 | [7] -0.035 | [8] -0.005 | [9] 0.044 | [10] -0.019 | [11] 0.028 | [12] 0.017 | [13] 0.029 | [14] -0.042 | [15] -0.003 | [16] -0.02 | [17] 0.001 | [18] 0.027 | [19] -0.016 | [20] 0.022

RPS4X (UniProt P62701)
inactive: [1] -0.016 | [2] 0.014 | [3] -0.012 | [4] -0.012 | [5] -0.018 | [6] -0.002 | [7] -0.005 | [8] 0.017 | [9] 0.004 | [10] 0.03 | [11] 0 | [12] -0.003 | [13] 0.009 | [14] -0.021 | [15] 0.022 | [16] -0.026 | [17] -0.116 | [18] -0.008 | [19] -0.001 | [20] 0.034

RINT1 (UniProt Q6NUQ1)
inactive: [1] 0.056 | [2] 0.029 | [3] -0.01 | [4] 0.012 | [5] 0.03 | [6] -0.042 | [7] -0.048 | [8] -0.029 | [9] 0.067 | [10] 0.074 | [11] 0.011 | [12] 0.07 | [13] 0.05 | [14] -0.094 | [15] 0.016 | [16] -0.066 | [17] -0.064 | [18] -0.02 | [19] 0.012 | [20] 0.016

RASA3 (UniProt Q14644)
inactive: [1] 0.02 | [2] -0.089 | [3] 0.045 | [4] -0.001 | [5] 0.046 | [6] 0.021 | [7] 0.004 | [8] -0.043 | [9] -0.005 | [10] 0.02 | [11] 0 | [12] -0.031 | [13] -0.012 | [14] -0.054 | [15] 0.02 | [16] -0.048 | [17] 0.031 | [18] -0.026 | [19] -0.018 | [20] -0.078

RNF40 (UniProt O75150)
inactive: [1] -0.008 | [2] -0.01 | [3] 0.007 | [4] -0.039 | [5] -0.016 | [6] 0.003 | [7] -0.04 | [8] 0.011 | [9] 0.024 | [10] -0.008 | [11] 0.048 | [12] -0.014 | [13] 0.033 | [14] -0.015 | [15] -0.023 | [16] 0.007 | [17] -0.01 | [18] -0.001 | [19] -0.006 | [20] 0.004

SBF1 isoform 4 (UniProt O95248)
inactive: [1] 0.033 | [2] -0.059 | [3] 0.042 | [4] -0.052 | [5] -0.005 | [6] -0.027 | [7] -0.029 | [8] 0.028 | [9] -0.026 | [10] -0.002 | [11] 0.086 | [12] 0.116 | [13] 0 | [14] -0.021 | [15] -0.079 | [16] 0.045 | [17] -0.039 | [18] -0.012 | [19] 0.054 | [20] 0.079

RBM8A (UniProt Q9Y5S9)
inactive: [1] -0.061 | [2] 0.035 | [3] -0.002 | [4] 0.069 | [5] -0.042 | [6] 0.029 | [7] 0.093 | [8] 0.086 | [9] -0.076 | [10] -0.059 | [11] -0.001 | [12] -0.016 | [13] -0.011 | [14] 0.057 | [15] -0.038 | [16] -0.004 | [17] 0.066 | [18] -0.101 | [19] 0.035 | [20] 0.027

SCD (UniProt O00767)
inactive: [1] 0.075 | [2] -0.093 | [3] 0.027 | [4] 0.056 | [5] -0.012 | [6] 0.009 | [7] 0.011 | [8] -0.24 | [9] -0.021 | [10] 0.07 | [11] -0.06 | [12] -0.053 | [13] 0.059 | [14] -0.009 | [15] -0.052 | [16] 0.032 | [17] 0.047 | [18] 0.02 | [19] -0.085 | [20] -0.128

QTRT2 isoform 4 (UniProt Q9H974)
inactive: [1] -0.024 | [2] 0.082 | [3] -0.032 | [4] -0.019 | [5] -0.048 | [6] -0.009 | [7] -0.007 | [8] 0.007 | [9] 0.022 | [10] 0.006 | [11] 0.01 | [12] 0.002 | [13] 0.014 | [14] -0.028 | [15] -0.014 | [16] -0.035 | [17] 0.006 | [18] -0.025 | [19] -0.003 | [20] -0.013

R3HCC1 (UniProt Q9Y3T6)
inactive: [1] -0.015 | [2] -0.118 | [3] 0.055 | [4] 0.074 | [5] -0.086 | [6] 0.071 | [7] -0.008 | [8] 0.006 | [9] -0.016 | [10] -0.044 | [11] 0.02 | [12] 0.058 | [13] 0.016 | [14] -0.028 | [15] -0.045 | [16] 0.022 | [17] -0.061 | [18] 0.017 | [19] -0.001 | [20] 0.025

SCO1 (UniProt O75880)
inactive: [1] 0.008 | [2] -0.06 | [3] 0.036 | [4] -0.014 | [5] 0.011 | [6] 0.012 | [7] -0.045 | [8] 0.033 | [9] 0.068 | [10] 0.006 | [11] 0.029 | [12] 0.006 | [13] -0.006 | [14] -0.072 | [15] -0.11 | [16] 0.044 | [17] -0.011 | [18] 0.021 | [19] -0.065 | [20] -0.023

RBM5 (UniProt P52756)
inactive: [1] 0.095 | [2] -0.042 | [3] 0.054 | [4] 0.006 | [5] -0.006 | [6] 0.015 | [7] -0.121 | [8] -0.021 | [9] -0.001 | [10] -0.023 | [11] -0.017 | [12] 0.03 | [13] 0.004 | [14] 0.042 | [15] -0.141 | [16] -0.004 | [17] 0.065 | [18] 0.035 | [19] -0.007 | [20] -0.06

REL isoform 2 (UniProt Q04864)
inactive: [1] 0.022 | [2] -0.005 | [3] -0.048 | [4] 0.016 | [5] -0.017 | [6] 0.037 | [7] -0.019 | [8] -0.011 | [9] -0.02 | [10] 0.019 | [11] 0.032 | [12] 0.015 | [13] 0.06 | [14] -0.003 | [15] 0.005 | [16] -0.018 | [17] 0.038 | [18] 0.022 | [19] -0.023 | [20] 0.049
